# Records with an inconclusive call do not appear. The source made the active and inactive calls. Calls come from the whole dose curve; as a rule, active = well fitted curve in the direction sought with a large enough effect; inconclusive = small, poorly fitted or top-dose-only effect, or another doubt; inactive = no such curve, though single readings can be large; an effect the other way counts as inactive or inconclusive.
# Assay: qHTS of pediatric cancer cell lines to identify multiple opportunities for drug repurposing: Confirmatory screen for BT-12 cells (AID 1347112);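 note: viability read after 48 h of compound exposure; nearly all actives have a fitted effect of over 55% in size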
# Conditions: BT-12 rhabdoid tumor cells, viability; series mostly up to 45.9 µM
# How it was run: (§1)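 Cells (500-1,000/well) rested 5 h, then received compounds for 48 h; metabolically active cells were measured by CellTiter-Glo luminescence. Final concentrations spanned up to 46 µM (MIPE, 11-point) or 0.59 nM-46 µM (NPC, 8-point) in primary screens, 11-point in follow-ups.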
# Potency is the fitted concentration of half-maximal effect.
row,SMILES,Potency
1,CN1CC[C@@H](c2c(O)cc(O)c3c(=O)cc(-c4ccccc4Cl)oc23)[C@@H](O)C1,0.737 µM (active)
2,COCCn1c2c([n+](Cc3cnccn3)c1C)C(=O)c1ccccc1C2=O,0.0093 µM (active)
3,COc1cccc2c(NCc3ccccc3)nc(-n3c(N)nc4ccccc43)nc12,13.1 µM (active)
4,COC(=O)[C@]12CCC(C)(C)C[C@@H]1[C@@H]1C(=O)C=C3[C@@]4(C)C=C(C#N)C(=O)C(C)(C)[C@@H]4CC[C@@]3(C)[C@]1(C)CC2,7.37 µM (active)
5,COc1cc2c(Oc3ccc(-c4cnc(Nc5ccc(F)cc5)n(C)c4=O)cc3F)ccnc2cc1OCCCN1CCOCC1,20.8 µM (active)
6,Cc1ccc(NC(=O)C2(c3ccc4c(c3)OC(F)(F)O4)CC2)nc1-c1cccc(C(=O)O)c1,10.4 µM (active)
7,CN1CCN(Cc2ccc(NC(=O)Nc3ccc(Oc4cc(NC(=O)C5CC5)ncn4)cc3)cc2C(F)(F)F)CC1,0.465 µM (active)
8,Cc1[nH]nc2ccc(-c3cncc(OC[C@@H](N)Cc4ccccc4)c3)cc12,9.27 µM (active)
9,C[C@@]12O[C@@H](C[C@]1(O)CO)n1c3ccccc3c3c4c(c5c6ccccc6n2c5c31)CNC4=O,14.7 µM (active)
10,C=CC(=O)Nc1cc2c(Nc3ccc(F)c(Cl)c3)ncnc2cc1C#CC(C)(C)N1CCN(C)CC1,17 µM (active)
11,Nc1ncnc2c1c(-c1cnc3[nH]ccc3c1)nn2C1CCCC1,3.69 µM (active)

# Assay: qHTS of pediatric cancer cell lines to identify multiple opportunities for drug repurposing: Confirmatory screen for LAN-5 cells (AID 1347113); note: nearly all actives have a fitted effect of over 65% in size
# Conditions: LAN-5 neuroblastoma cell viability; series mostly up to 45.9 µM
# How it was run: as §1
row,SMILES,Potency
1,CN1CC[C@@H](c2c(O)cc(O)c3c(=O)cc(-c4ccccc4Cl)oc23)[C@@H](O)C1,0.465 µM (active)
2,COCCn1c2c([n+](Cc3cnccn3)c1C)C(=O)c1ccccc1C2=O,0.0059 µM (active)
3,COc1cccc2c(NCc3ccccc3)nc(-n3c(N)nc4ccccc43)nc12,9.27 µM (active)
4,COC(=O)[C@]12CCC(C)(C)C[C@@H]1[C@@H]1C(=O)C=C3[C@@]4(C)C=C(C#N)C(=O)C(C)(C)[C@@H]4CC[C@@]3(C)[C@]1(C)CC2,2.61 µM (active)
5,COc1cc2c(Oc3ccc(-c4cnc(Nc5ccc(F)cc5)n(C)c4=O)cc3F)ccnc2cc1OCCCN1CCOCC1,7.37 µM (active)
6,CN1CCN(Cc2ccc(NC(=O)Nc3ccc(Oc4cc(NC(=O)C5CC5)ncn4)cc3)cc2C(F)(F)F)CC1,1.04 µM (active)
7,Cc1[nH]nc2ccc(-c3cncc(OC[C@@H](N)Cc4ccccc4)c3)cc12,3.29 µM (active)
8,C[C@@]12O[C@@H](C[C@]1(O)CO)n1c3ccccc3c3c4c(c5c6ccccc6n2c5c31)CNC4=O,5.22 µM (active)
9,C=CC(=O)Nc1cc2c(Nc3ccc(F)c(Cl)c3)ncnc2cc1C#CC(C)(C)N1CCN(C)CC1,5.37 µM (active)
10,Nc1ncnc2c1c(-c1cnc3[nH]ccc3c1)nn2C1CCCC1,1.47 µM (active)

# Assay: qHTS of pediatric cancer cell lines to identify multiple opportunities for drug repurposing: Confirmatory screen for DAOY cells (AID 1347114); note: nearly all actives have a fitted effect of over 65% in size
# Conditions: DAOY medulloblastoma cells viability, cytotoxicity qHTS; series mostly up to 45.9 µM
# How it was run: (§2)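 Viability measured as metabolically active cells via CellTiter-Glo luminescence following 48 hours of compound exposure, 11-point dilutions in confirmatory testing. 500-1,000 cells/well plated 5 hours before dosing; controls were DMSO and 2.3 µM bortezomib.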
row,SMILES,Potency
1,CN1CC[C@@H](c2c(O)cc(O)c3c(=O)cc(-c4ccccc4Cl)oc23)[C@@H](O)C1,0.465 µM (active)
2,COc1cc2c(Oc3ccc(-c4cnc(Nc5ccc(F)cc5)n(C)c4=O)cc3F)ccnc2cc1OCCCN1CCOCC1,11.7 µM (active)
3,CN1CCN(Cc2ccc(NC(=O)Nc3ccc(Oc4cc(NC(=O)C5CC5)ncn4)cc3)cc2C(F)(F)F)CC1,0.522 µM (active)
4,Cc1[nH]nc2ccc(-c3cncc(OC[C@@H](N)Cc4ccccc4)c3)cc12,4.27 µM (active)
5,C=CC(=O)Nc1cc2c(Nc3ccc(F)c(Cl)c3)ncnc2cc1C#CC(C)(C)N1CCN(C)CC1,4.79 µM (active)

# Assay: qHTS of pediatric cancer cell lines to identify multiple opportunities for drug repurposing: Confirmatory screen for SJ-GBM2 cells (AID 1347116); note: nearly all actives have a fitted effect of over 60% in size
# Conditions: SJ-GBM2 glioblastoma cells, viability; series mostly up to 45.9 µM
# How it was run: as §2
row,SMILES,Potency
1,CN1CC[C@@H](c2c(O)cc(O)c3c(=O)cc(-c4ccccc4Cl)oc23)[C@@H](O)C1,0.369 µM (active)
2,COCCn1c2c([n+](Cc3cnccn3)c1C)C(=O)c1ccccc1C2=O,0.0657 µM (active)
3,COC(=O)[C@]12CCC(C)(C)C[C@@H]1[C@@H]1C(=O)C=C3[C@@]4(C)C=C(C#N)C(=O)C(C)(C)[C@@H]4CC[C@@]3(C)[C@]1(C)CC2,4.14 µM (active)
4,COc1cc2c(Oc3ccc(-c4cnc(Nc5ccc(F)cc5)n(C)c4=O)cc3F)ccnc2cc1OCCCN1CCOCC1,14.7 µM (active)
5,CN1CCN(Cc2ccc(NC(=O)Nc3ccc(Oc4cc(NC(=O)C5CC5)ncn4)cc3)cc2C(F)(F)F)CC1,1.65 µM (active)
6,C[C@@]12O[C@@H](C[C@]1(O)CO)n1c3ccccc3c3c4c(c5c6ccccc6n2c5c31)CNC4=O,18.5 µM (active)
7,C=CC(=O)Nc1cc2c(Nc3ccc(F)c(Cl)c3)ncnc2cc1C#CC(C)(C)N1CCN(C)CC1,6.03 µM (active)
8,Nc1ncnc2c1c(-c1cnc3[nH]ccc3c1)nn2C1CCCC1,2.33 µM (active)

# Source: PubChem BioAssay (NCATS)
